Reference: PubChem BioAssay (NCI)
Compounds without any hit were thinned out: in the full panel of roughly 79,000, 15% have a hit. The source made the active and inactive calls. Cut-off read from the data, not from the text of the source: active = growth inhibition above about 70%; inactive = the rest.

What was measured:
[1] = NCI Yeast Anticancer Drug Screen. Data for the rad50 strain (AID 155);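 note: 0% = growth of vehicle-only cultures of the same strain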; details: S. cerevisiae rad50 strain growth inhibition, active compounds read high
Method in brief: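 Readout: growth inhibition relative to vehicle-treated cultures. Compound exposure was carried out in a genetically defined yeast strain deficient in DNA damage repair.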

[2] = NCI Yeast Anticancer Drug Screen. Data for the mec2-1 strain (AID 157); details: S. cerevisiae mec2-1 strain, active compounds read high
Method in brief: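 Using mec2-1 yeast: add compound, measure growth, express inhibition versus vehicle-treated cultures.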

[3] = NCI Yeast Anticancer Drug Screen. Data for the sgs1 mgt1 strain (AID 161);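 note: 0% = growth of cultures given vehicle only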; details: S. cerevisiae sgs1 mgt1 strain, active compounds read high
Method in brief: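 Yeast cells carrying a defined DNA-repair defect were exposed to test compounds. Growth inhibition was measured relative to vehicle-treated controls.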

[4] = NCI Yeast Anticancer Drug Screen. Data for the cln2 rad14 strain (AID 165);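 note: 0% = growth equal to vehicle treated cultures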; details: S. cerevisiae cln2 rad14 strain, active compounds read high
Method in brief: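 Yeast strain cln2 rad14, bearing defects in cell cycle control and DNA repair, serves as the test system; values reflect growth inhibition compared with vehicle.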

[5] = NCI Yeast Anticancer Drug Screen. Data for the bub3 strain (AID 167); details: S. cerevisiae bub3 mutant strain, active compounds read high
Method in brief: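 Readout: yeast growth inhibition, expressed relative to vehicle-only wells. The test organism is a mutant strain from a panel with lesions in DNA repair or checkpoint genes.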

[6] = NCI Yeast Anticancer Drug Screen. Data for the mlh1 rad18 strain (AID 175); details: S. cerevisiae mlh1 rad18 strain growth inhibition, active compounds read high
Method in brief: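 Steps: expose repair-defective yeast to compound; measure growth; express inhibition against vehicle-treated controls.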

[7] = at 5.0 µM (retest, dose inferred, filed as 0.5)
[8] = at 50.0 µM (retest, dose inferred, filed as 5.0)

Measured: growth inhibition

COC(CCC[N+](C)(C)C)CC[N+](C)(C)C (configuration not stated)
active: [1]; [8] 81% | [1]; at 50.0 µM 95.9% | [2]; [8] 83% | [2]; at 50.0 µM 97.6% | [3]; [8] 78% | [3]; at 50.0 µM 97.8% | [4]; [8] 70% | [4]; at 50.0 µM 95.9% | [5]; [8] 70% | [5]; at 50.0 µM 97.1% | [6]; [8] 81% | [6]; at 50.0 µM 96.5%
inactive: [1]; [7] 11% | [2]; [7] -9% | [3]; [7] -7% | [4]; [7] 1% | [5]; [7] -9% | [6]; [7] 8%

O=C(O)CC(CCCc1ccccc1)C(=O)O (configuration not stated)
inactive: [1]; [7] -1% | [1]; [8] -3% | [1]; at 50.0 µM -7.45% | [2]; [7] -41% | [2]; [8] -3% | [2]; at 50.0 µM 15.4% | [3]; [7] -1% | [3]; [8] -4% | [3]; at 50.0 µM -10.8% | [4]; [7] -2% | [4]; [8] -1% | [4]; at 50.0 µM 40.9% | [5]; [7] -5% | [5]; [8] -7% | [5]; at 50.0 µM -1.1% | [6]; [7] 0% | [6]; [8] -4% | [6]; at 50.0 µM 2.55%

CC(=O)OC1(c2ccccc2)N=C(c2ccccc2)N=C1c1ccccc1 (configuration not stated)
active: [6]; at 50.0 µM 70.1%
inactive: [1]; [7] 13% | [1]; [8] 28% | [1]; at 50.0 µM 28.9% | [2]; [7] 4% | [2]; [8] 13% | [2]; at 50.0 µM 19.1% | [3]; [7] 6% | [3]; [8] 37% | [3]; at 50.0 µM 65.8% | [4]; [7] 13% | [4]; [8] 28% | [4]; at 50.0 µM 38.3% | [5]; [7] 13% | [5]; [8] 24% | [5]; at 50.0 µM 41.9% | [6]; [7] 3% | [6]; [8] 39%

CCC(CC)COC(=O)C(C)=O
inactive: [1]; [7] -2% | [1]; [8] 1% | [1]; at 50.0 µM -11.7% | [2]; [7] 2% | [2]; [8] 0% | [2]; at 50.0 µM 19.4% | [3]; [7] 1% | [3]; [8] 3% | [3]; at 50.0 µM 18.1% | [4]; [7] -1% | [4]; [8] -4% | [4]; at 50.0 µM 25.6% | [5]; [7] 0% | [5]; [8] 5% | [5]; at 50.0 µM 4.3% | [6]; [7] -1% | [6]; [8] 2% | [6]; at 50.0 µM 26.9%

C=CCNC(=O)NC1=CSC2=NC(=O)C3(NN12)c1ccccc1-c1ccccc13
active: [1]; at 50.0 µM 76.7% | [3]; at 50.0 µM 82.5% | [4]; [8] 83% | [4]; at 50.0 µM 73.4% | [5]; at 50.0 µM 76.4% | [6]; at 50.0 µM 82.1%
inactive: [1]; [7] -1% | [1]; [8] 50% | [2]; [7] -13% | [2]; [8] 48% | [2]; at 50.0 µM 68.2% | [3]; [7] -2% | [3]; [8] 63% | [4]; [7] 0% | [5]; [7] -6% | [5]; [8] 66% | [6]; [7] -6% | [6]; [8] 64%

CCC1(C)CCC2(C)C(CCC3C4(C)CCCC32OC4=O)C1 (configuration not stated)
inactive: [1]; [7] 16% | [2]; [7] -2% | [3]; [7] 2% | [4]; [7] -9% | [5]; [7] 15% | [6]; [7] -10%
active: [1]; [8] 93% | [1]; at 50.0 µM 97.5% | [2]; [8] 96% | [2]; at 50.0 µM 94.3% | [3]; [8] 97% | [3]; at 50.0 µM 96.8% | [4]; [8] 92% | [4]; at 50.0 µM 91.9% | [5]; [8] 98% | [5]; at 50.0 µM 96.2% | [6]; [8] 92% | [6]; at 50.0 µM 92.2%

C[n+]1c(-c2cccc(OCCCCCCCCOc3cccc(-c4c5cc(N)ccc5c5ccc(N)cc5[n+]4C)c3)c2)c2cc(N)ccc2c2ccc(N)cc21
active: [1]; [7] 99% | [1]; [8] 97% | [1]; at 50.0 µM 85.3% | [2]; [7] 99% | [2]; [8] 99% | [2]; at 50.0 µM 88.2% | [3]; [7] 97% | [3]; [8] 98% | [3]; at 50.0 µM 89.8% | [4]; [7] 98% | [4]; [8] 97% | [4]; at 50.0 µM 89.8% | [5]; [7] 99% | [5]; [8] 98% | [5]; at 50.0 µM 88.5% | [6]; [7] 96% | [6]; [8] 97% | [6]; at 50.0 µM 89.3%

COC(=O)c1cc(C)c2sc3ccccc3c2c1C
inactive: [1]; [7] -13% | [1]; [8] 29% | [2]; [7] -8% | [2]; [8] 23% | [2]; at 50.0 µM 5.3% | [3]; [7] -7% | [3]; [8] 51% | [4]; [7] -8% | [4]; [8] 16% | [4]; at 50.0 µM -24.1% | [5]; [7] -21% | [5]; [8] 21% | [5]; at 50.0 µM 31.4% | [6]; [7] -3% | [6]; [8] 38% | [6]; at 50.0 µM 61.5%
active: [1]; at 50.0 µM 73.1% | [3]; at 50.0 µM 75.2%

C/C=C(\C)C(=O)O[C@@H]1CC(C)(C)CC2C3=CCC4[C@]56CC[C@](O)(OC5)C(C)(C)C6CC[C@@]4(C)C3(C)CC[C@]21C(=O)O (some centres not stated)
active: [1]; [8] 90% | [1]; at 50.0 µM 86.5% | [2]; [8] 88% | [2]; at 50.0 µM 84.7% | [3]; [8] 93% | [3]; at 50.0 µM 87.2% | [4]; [7] 73% | [4]; [8] 94% | [4]; at 50.0 µM 78.8% | [5]; [7] 70% | [5]; [8] 96% | [5]; at 50.0 µM 81.8% | [6]; [8] 94% | [6]; at 50.0 µM 81.2%
inactive: [1]; [7] 53% | [2]; [7] 67% | [3]; [7] 55% | [6]; [7] 69%
